{"source": "the OligoGym collection", "data": [{"target": "MYL4", "experiment": "pooled miR-30 sensor sort-seq; sequence = guide strand", "conditions": "shRNA", "values": [{"sequence": "TTTATTAACAGGGAGGGCCTGT", "sensor-assay potency score (higher = more potent)": -0.299}, {"sequence": "TAGGTGATCTTCATCTCTCCAG", "sensor-assay potency score (higher = more potent)": -0.392}, {"sequence": "TCTTTGAACTCTTCAATCTGGT", "sensor-assay potency score (higher = more potent)": -0.00801}]}, {"target": "MYNN", "experiment": "pooled miR-30 sensor sort-seq; sequence = guide strand", "conditions": "shRNA", "values": [{"sequence": "TTTTTCTTCACCATGATGCATG", "sensor-assay potency score (higher = more potent)": -0.931}, {"sequence": "TTGACCTCAACAATGTATCTGA", "sensor-assay potency score (higher = more potent)": 0.54}, {"sequence": "TGCTTCTGTAGATCGCACCAAA", "sensor-assay potency score (higher = more potent)": -1.32}, {"sequence": "TTGAGATTGCTAGAAGTCGCAA", "sensor-assay potency score (higher = more potent)": -0.134}, {"sequence": "TTTGAGATGACTTTTTCGCTAA", "sensor-assay potency score (higher = more potent)": -0.185}, {"sequence": "TTATGTATTCTCATGTGCCTTC", "sensor-assay potency score (higher = more potent)": 0.676}, {"sequence": "TTATTTGTGCAACTTGTTCTAC", "sensor-assay potency score (higher = more potent)": 0.0284}, {"sequence": "TAACAGTGTGCACAATATCTTG", "sensor-assay potency score (higher = more potent)": -1.2}, {"sequence": "TCGATTATTATAATCTCGCAGA", "sensor-assay potency score (higher = more potent)": -0.633}, {"sequence": "TTTGAGATAGTCAGCAGCCTGA", "sensor-assay potency score (higher = more potent)": -0.243}, {"sequence": "TTTCTGAAATCCATCAGCCTTC", "sensor-assay potency score (higher = more potent)": -0.541}, {"sequence": "TAAATTTTTAATATCTGTGTAA", "sensor-assay potency score (higher = more potent)": -0.492}]}, {"target": "MYO1A", "experiment": "pooled miR-30 sensor sort-seq; sequence = guide strand", "conditions": "shRNA", "values": [{"sequence": "TAGCACTTGTCGAATCTCCTCC", "sensor-assay potency score (higher = more potent)": 0.419}, {"sequence": "TTGTCGAATCTCCTCCTCCGAG", "sensor-assay potency score (higher = more potent)": -0.993}, {"sequence": "TTGAGCTGCTTCACTAATCGGG", "sensor-assay potency score (higher = more potent)": 0.105}, {"sequence": "TAAATCTTCTGTATGAGTGTGG", "sensor-assay potency score (higher = more potent)": 0.504}, {"sequence": "TTTTTGTAGCGTAGCTTGCTGT", "sensor-assay potency score (higher = more potent)": -0.784}, {"sequence": "TAAGACATCACCAGCTTGCTGG", "sensor-assay potency score (higher = more potent)": -0.216}, {"sequence": "TAGTCCACCTTTGTCCACGGTA", "sensor-assay potency score (higher = more potent)": -0.661}, {"sequence": "TTCCTCTTGCTCTTCTTTCAGG", "sensor-assay potency score (higher = more potent)": -0.825}, {"sequence": "TTCTCCTTGAACCTCACTGAGA", "sensor-assay potency score (higher = more potent)": -1.61}, {"sequence": "TTGATTCGATTCACTATCCAGT", "sensor-assay potency score (higher = more potent)": -0.284}, {"sequence": "TTGTCTAAGACGTTTGTGGATG", "sensor-assay potency score (higher = more potent)": -0.839}]}, {"target": "MYO1D", "experiment": "pooled miR-30 sensor sort-seq; sequence = guide strand", "conditions": "shRNA", "values": [{"sequence": "TTGTTCTTGCTTCAGAACCAGC", "sensor-assay potency score (higher = more potent)": -1.43}, {"sequence": "TTCAAAACTGTTGTTGTCGAAG", "sensor-assay potency score (higher = more potent)": -0.485}, {"sequence": "TTCAAGAAACATTTCATCGGTG", "sensor-assay potency score (higher = more potent)": 0.501}, {"sequence": "TTAAGTAAGATGATCCTTGGAG", "sensor-assay potency score (higher = more potent)": 0.286}, {"sequence": "TAGATGTTCAACAACTTGTAAG", "sensor-assay potency score (higher = more potent)": -1.57}, {"sequence": "TTGTTCTGAACCTCCTTGGAGT", "sensor-assay potency score (higher = more potent)": -0.407}, {"sequence": "TAGTAGAGAGCAATTCTGCTAT", "sensor-assay potency score (higher = more potent)": 0.00249}, {"sequence": "TTAGTTTCTTGACAGCCTCTTT", "sensor-assay potency score (higher = more potent)": -0.583}, {"sequence": "TTGAGCACAGGATTTGAACTGT", "sensor-assay potency score (higher = more potent)": 0.338}, {"sequence": "TATAGTTGTAGGATGAAAGGGA", "sensor-assay potency score (higher = more potent)": 0.615}, {"sequence": "TTTCTCAACCATATCTGTCTTA", "sensor-assay potency score (higher = more potent)": 0.187}]}, {"target": "MYO1F", "experiment": "pooled miR-30 sensor sort-seq; sequence = guide strand", "conditions": "shRNA", "values": [{"sequence": "TTCTTCACTTTCTCTCGCCCAA", "sensor-assay potency score (higher = more potent)": -0.544}, {"sequence": "TTGTTGTTGCGCACAGTCTTGG", "sensor-assay potency score (higher = more potent)": -0.625}, {"sequence": "TTGGCTTGTTTCTTGATCTTGG", "sensor-assay potency score (higher = more potent)": 0.371}]}]}
